Bioassay records deposited in PubChem by several laboratories.
Sampled rows, rich in hits. Any-hit rate of the full collection: about 28%.
CYP2C9 inh = inhibitors of human CYP2C9 | P11712 | CYP2C9 Supersomes, luciferin-H conversion, luminescence | inhibition, % at 5 µM | 96,000 tested, 20% active | AID 777;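 active = blocking of liver enzyme CYP2C9 beyond about 50% at 5 µM, limit read from the data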
CYP2C19 activ = activators of human cytochrome P450 2C19; P33261; recombinant CYP2C19, luciferin-H EGE luminescence; hits give high values; 0 = fully inhibited enzyme, 1 = untreated enzyme; activation factor at 5 µM; 96,000 tested, under 10 active;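 active = activation factor of at least 2 at 5 µM in the primary screen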;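 note: 0 = wells with 2.5 mM tranylcypromine and 1 = vehicle-only wells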
Target sequence (P33261 whole entry, looked up): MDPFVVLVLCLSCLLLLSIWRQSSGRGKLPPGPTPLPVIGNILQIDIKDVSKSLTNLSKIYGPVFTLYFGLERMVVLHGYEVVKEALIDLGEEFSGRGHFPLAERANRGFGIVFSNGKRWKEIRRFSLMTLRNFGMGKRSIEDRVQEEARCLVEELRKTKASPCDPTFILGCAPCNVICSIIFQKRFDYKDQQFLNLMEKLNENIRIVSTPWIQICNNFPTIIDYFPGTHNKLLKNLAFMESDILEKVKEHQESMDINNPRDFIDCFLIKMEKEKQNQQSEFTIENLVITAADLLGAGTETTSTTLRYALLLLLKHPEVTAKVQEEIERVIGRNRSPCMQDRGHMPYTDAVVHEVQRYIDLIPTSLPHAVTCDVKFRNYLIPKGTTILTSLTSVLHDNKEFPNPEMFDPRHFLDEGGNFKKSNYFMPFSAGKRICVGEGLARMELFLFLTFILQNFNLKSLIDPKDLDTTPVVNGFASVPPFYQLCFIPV
D1 mod = D1 dopamine receptor (human) allosteric modulation | P21728 | HEK293 D1, CRE-luciferase, dopamine EC30 potentiation; actives deviate in either direction | B-score at 10 µM | 58,000 tested, 5.9% active;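 active = luminescence count or its row- and column-corrected plate score outside the 99.7% band of the plate's sample wells, on either side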
DAT uptake mod = human DAT dopamine uptake with cocaine, either direction; LLC-PK1 hDAT cells, [14C]-dopamine uptake with cocaine IC80; actives deviate in either direction; 110,000 tested, 1.3% active; Q01959; B-score at 10 µM;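 active = Z score or B-score, a plate-position-corrected score, falls beyond the plate's 99.7% confidence bounds, in either direction; inactive = both scores lie inside the 99.7% bounds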;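 note: scored against the spread of the other compound wells on the same plate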
CYP2C9 activ = increases human cytochrome P450 2C9 activity. P11712. recombinant CYP2C9, luciferin-H conversion, luminescence; hits give high values; factor 1 = untreated enzyme, 0 = blocked. activation factor at 5 µM. 96,000 tested, 1.4% active;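 active = activation factor of 2 or more for CYP2C9 at a 5 µM dose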;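 note: 0 = sulfaphenazole-blocked wells and 1 = vehicle-only wells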
CYP2C19 inhib = human CYP2C19 inhibition; P33261; CYP2C19 Supersomes, luciferin-H EGE luminescence, 30 min; inhibition, % at 5 µM; 96,000 tested, 21% active;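 active = CYP2C19 inhibition above a set limit at 5 µM in the primary screen, cut at about 50% in these data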;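 note: plate controls were negative control wells for no effect and 2.5 mM tranylcypromine positive control for full effect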
Starred values were filed as active, the others as inactive; x = no result given.

SMILES | CYP2C9 inh | CYP2C19 activ | D1 mod | DAT uptake mod | CYP2C9 activ | CYP2C19 inhib
OCC1OC(n2cnc3c(NCCc4ccccc4)ncnc32)C(O)C1O (stereo unspecified) | x | x | x | 0.97 | x | x
Cc1nn(Cc2ccccc2Cl)c2sc(C(=O)NCc3ccc4c(c3)OCO4)cc12 | 99* | 0.1 | x | 1.2 | 0 | 92*
CCCn1nnnc1SCC(=O)N1CCCc2ccccc21 | 19 | 0.2 | x | -0.12 | 0.8 | 83*
Cc1ccc(CC(CC(=O)O)C(=O)NC2CCCCC2)cc1 (stereo unspecified) | 2 | 0.9 | -0.17 | -0.21 | 1 | 6
CCOc1ccc(-n2c(SCC(N)=O)nc3c(c2=O)SCC3)cc1 | 3 | 1.2 | -0.1 | -0.99 | 1 | -20
COCCn1c(CNc2ccc(F)cc2)nnc1SCC(=O)Nc1ccc(OC)cc1OC | -10 | 1.1 | -0.048 | 1.3 | 1.1 | -10
CC(C)c1[nH]nc2c1C(C(C)C)C(C#N)=C(N)O2 (stereo unspecified) | -11 | 0.4 | -0.68 | -0.17 | 1.1 | 59*
Cc1[nH]nc(-c2ccc(O)c(C)c2O)c1-c1cnn(-c2ccccc2)c1 | 99* | 0 | x | 0.46 | 0 | 99*
O=C(COc1ccc2ccccc2c1Br)Nc1ncn[nH]1 | 9 | 0.4 | -0.83 | 0.8 | 0.9 | 56*
Cc1nc(SCC(=O)NC(C)c2ccccc2)c2oc3ccccc3c2n1 (stereo unspecified) | 80* | 0.4 | x | -0.026 | 0.2 | 64*
O=S(=O)(Nn1cnnc1)c1ccccc1Cl | 20 | 0.8 | -0.45 | -0.68 | 0.8 | 23
CC(O)[C@H]1CNC(=O)C(=O)N1CCc1cccc(F)c1 (stereo partly specified) | x | x | x | -1.5 | x | x
COc1cc2c(cc1NC(=O)CN(C)Cc1nc3ccccc3c(=O)[nH]1)oc1ccccc12 | 22 | 1.1 | -2.7* | 1.1 | 0.8 | -14
CNC(=O)C1(C)C=CC2(CCCCC2)N1C(=O)OC (stereo unspecified) | x | x | x | -0.6 | x | x
O=C(CN1CCN(C(c2ccccc2)c2ccccc2)CC1)NC(=O)NCc1ccco1 | -96 | 0.9 | 0.33 | 0.096 | 2* | 7
Cc1nn2c(-c3ccc(Cl)cc3)ccnc2c1-c1ccccc1 | -23 | 1.1 | x | -0.92 | 1.2 | -6
c1ccc(Nc2nc(-c3cccnc3)cs2)nc1 | -5 | 0.9 | 0.84 | 0.11 | 1.1 | 11
CCC(C)NC(=O)CSc1nc2ccccc2c(=O)n1Cc1ccc(OC)cc1 (stereo unspecified) | 12 | 0.1 | x | -0.97 | 0.9 | 85*
CCOc1nc(NCCN2CCOCC2)nc(NC(C)C)n1 | x | x | x | -0.31 | x | x
COc1ccc(C(=O)Nc2ccc(N3CCCC3)cc2)cc1 | -27 | 0.9 | x | 0.34 | 1.3 | 12
O=C(Nc1ccc(Cl)cc1)N1CCCN(Cc2ccccc2F)C1 | 24 | 0.5 | x | 0.75 | 0.8 | 50
COc1ccc(C2OC(=O)CC2C(=O)NC2CCCCCC2)cc1OC (stereo unspecified) | 21 | 0.9 | 0.27 | -0.12 | 0.8 | 10
CC#CCN1c2ccccc2[C@]23C[C@@H](C(=O)OC)N(C(=O)NC4CCCCC4)C2=NC(C(=O)OC)=C(C(=O)OC)[C@H]13 | x | x | x | 0.12 | x | x
O=C(NCCCN1CCOCC1)c1ccco1 | -2 | 1 | -0.064 | -0.034 | 1 | 0
CCC(=O)N(C)/C=C1\Sc2ccccc2C1=O | 10 | 0.8 | x | -0.57 | 0.9 | 20
SMILES | CYP2C9 inh | CYP2C19 activ | D1 mod | DAT uptake mod | CYP2C9 activ | CYP2C19 inhib
Cc1ccc(/C=N\NC(=O)c2cc(OCC(F)(F)F)ccc2OCC(F)(F)F)cc1 | 21 | 1 | x | 0.025 | 0.8 | 4
COc1ccc2c(c1)c(=O)oc1c(C)c(OCC(=O)N3CCc4ccccc4C3)ccc12 | 62* | 0.6 | x | -0.22 | 0.4 | 37
COc1ccc(C(O)(C(=O)NNc2ccc(C)cc2)c2cccs2)cc1 (stereo unspecified) | 24 | 0.2 | x | -7.9* | 0.8 | 77*
CCCCC1(Cc2cccc([N+](=O)[O-])c2)C(=O)N(c2ccccc2)N(c2ccccc2)C1=O | 80* | 0.2 | x | -0.61 | 0.2 | 80*
COCCN1Cc2cccc(C(=O)Nc3c(C)cccc3C)c2C1=O | 25 | 0.6 | -0.06 | -0.36 | 0.8 | 42
Cc1cccc(-n2nnc(C(=O)NCc3ccccn3)c2N)c1 | -24 | 1 | -0.28 | -1.4 | 1.2 | 1
CCc1ccc(NC(=O)CSC2=C(C#N)C(c3ccco3)C3=C(CCCC3=O)N2)cc1 (stereo unspecified) | 19 | 0.7 | x | -0.00025 | 0.8 | 33
COc1ccc(N2CCN(CCCNC(=O)CC3Oc4ccc(C)cc4NC3=O)CC2)cc1 (stereo unspecified) | 77* | 0.9 | -0.93 | 0.052 | 0.2 | 13
Cn1c(=O)n(CCOc2ccccc2Cl)c2ccccc21 | 86* | 0 | 0.19 | 0.012 | 0.1 | 96*
CCCN(C(=O)c1cccs1)c1nnc(-c2ccncc2)s1 | 55* | 0 | 0.026 | 0.81 | 0.5 | 99*
CCn1ncc(C2=NOC(C(=O)NCc3ccc(Cl)cc3)C2)c1C (stereo unspecified) | 50* | 0.3 | 3.2 | x | 0.5 | 66*
O=C(NCc1ccc2c(c1)OCO2)c1cccnc1 | 11 | 0.4 | 0.17 | -0.7 | 0.9 | 59*
O=C(NC(NC1CCS(=O)(=O)C1)C(Cl)(Cl)Cl)c1ccc(Br)cc1 (stereo unspecified) | 25 | 0.9 | x | 0.31 | 0.8 | 10
COc1ccc(CNC(=O)c2ccc(N3CCC4(CC3)CC(c3ccc(Cl)cc3)=NO4)c([N+](=O)[O-])c2)cc1 | x | x | x | -0.56 | x | x
COc1ccccc1N(CC(=O)NCCc1ccccc1)S(C)(=O)=O | 18 | 0.6 | -0.35 | -0.39 | 0.8 | 38
CN(C1CCCCC1)S(=O)(=O)c1ccc(Cl)c(C(=O)O)c1 | 7 | 0.9 | -0.85 | -1.7 | 0.9 | 5
CCOCc1cn(CC(=O)c2ccc(Cl)cc2)c(C)nc1=N | -24 | 1.1 | x | -0.062 | 1.2 | -13
O=C(CSc1nnc(-c2ccco2)o1)NC(=O)C1COc2ccccc2O1 (stereo unspecified) | -90 | 0.4 | x | 0.029 | 1.9 | 61*
COC(=O)c1ccc(Oc2nc3ccccc3n3c(C)nnc23)cc1 | x | x | 0.49 | x | x | x
C=CCN1C(=O)CSc2ccc(C(=O)NCCC3=CCCCC3)cc21 | 52* | 0.7 | x | 0.36 | 0.5 | 26
CCC(C)(C)NC(=O)CN(C(=O)CNS(=O)(=O)c1ccccc1)c1ccccc1 | -2 | 0.9 | 0.008 | -0.48 | 1 | 10
O=C(Oc1ccccc1)c1ccc2nsnc2c1 | x | x | x | 0.0045 | x | x
CCOC(=O)CC(=O)CSc1nc2c(sc(=S)n2-c2ccccc2)c(=O)[nH]1 | 66* | 1 | 0.017 | 0.92 | 0.3 | 4
COc1ccc(S(=O)(=O)N2CCCN(Cc3cccc(F)c3)CC2)cc1 | -55 | 0.4 | -0.38 | 0.073 | 1.6 | 60*
CCOc1ccccc1OCCCCCc1c(C)n[nH]c1C | 19 | 0.2 | -2.4* | 0.61 | 0.8 | 77*
COC(=O)C(NC(C)=O)(Nc1nc2c(C)cc(C)cc2s1)C(F)(F)F (stereo unspecified) | 99* | 0.1 | x | -0.73 | 0 | 92*
